# Out of some 310,000 compounds screened, about 2,200 (0.71%) showed an effect of 50% or more. The effect is printed as a negative number. The list comes from a sample in which strong results are over-represented; it also holds similar structures and randomly drawn compounds.
# Target: human ether-à-go-go-related gene (hERG) potassium channel (human, UniProt Q12809)
# Experiment: primary screen, population patch clamp on CHO cells stably expressing hERG; higher = less effect of the substance
# Sequence of human ether-à-go-go-related gene (hERG) potassium channel (Q12809 whole entry, looked up): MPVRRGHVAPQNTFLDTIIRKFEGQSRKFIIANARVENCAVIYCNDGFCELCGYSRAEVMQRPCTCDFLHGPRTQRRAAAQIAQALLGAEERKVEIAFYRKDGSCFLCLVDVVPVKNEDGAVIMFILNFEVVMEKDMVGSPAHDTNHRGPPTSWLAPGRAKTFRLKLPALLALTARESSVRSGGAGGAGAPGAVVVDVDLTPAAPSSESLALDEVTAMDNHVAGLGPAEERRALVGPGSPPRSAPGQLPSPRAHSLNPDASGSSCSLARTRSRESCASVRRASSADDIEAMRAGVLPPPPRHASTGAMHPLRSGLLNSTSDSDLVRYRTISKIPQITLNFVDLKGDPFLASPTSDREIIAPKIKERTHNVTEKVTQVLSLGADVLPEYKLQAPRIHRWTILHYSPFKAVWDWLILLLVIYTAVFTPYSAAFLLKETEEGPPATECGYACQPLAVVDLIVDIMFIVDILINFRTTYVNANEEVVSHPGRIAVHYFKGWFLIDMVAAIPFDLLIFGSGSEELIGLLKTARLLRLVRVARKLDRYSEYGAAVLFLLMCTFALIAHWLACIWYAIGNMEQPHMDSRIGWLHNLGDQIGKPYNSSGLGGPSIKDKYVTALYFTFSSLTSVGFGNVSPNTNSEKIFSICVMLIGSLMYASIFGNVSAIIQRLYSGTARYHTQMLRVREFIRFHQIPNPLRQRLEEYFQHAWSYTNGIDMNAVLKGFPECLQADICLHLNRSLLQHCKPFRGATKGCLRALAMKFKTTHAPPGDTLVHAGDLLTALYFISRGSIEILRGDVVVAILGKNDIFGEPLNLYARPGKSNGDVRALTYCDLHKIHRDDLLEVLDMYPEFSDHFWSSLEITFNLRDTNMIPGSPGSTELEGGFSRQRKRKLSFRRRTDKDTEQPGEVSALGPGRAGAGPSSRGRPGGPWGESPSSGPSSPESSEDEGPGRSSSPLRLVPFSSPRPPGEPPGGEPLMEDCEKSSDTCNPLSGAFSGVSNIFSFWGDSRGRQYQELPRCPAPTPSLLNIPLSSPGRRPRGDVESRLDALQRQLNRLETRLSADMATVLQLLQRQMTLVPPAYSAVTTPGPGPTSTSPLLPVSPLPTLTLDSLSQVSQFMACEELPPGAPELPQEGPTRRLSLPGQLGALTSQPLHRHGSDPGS
row,SMILES,"hERG current change (%, negative = inhibition) at 1uM"
1,CCc1cccc(NC(=O)C2CCCN(S(=O)(=O)c3ccc4[nH]c(=O)ccc4c3)C2)c1 (stereo not drawn),-0.861%
2,Cc1ccccc1S(=O)(=O)N1[C@@H](c2ccc(F)cc2)C(C(=O)O)=CC[C@H]1c1ccc(Cl)cc1,8.27%
3,CC1(C)O[C@@H]2C[C@H]3[C@@H]4C[C@H](F)C5=CC(=O)CC[C@]5(C)[C@H]4[C@@H](O)C[C@]3(C)[C@]2(C(=O)CO)O1,18.1%
4,O=C(CCS(=O)(=O)Cc1ccccc1)N1CCN(c2ccccc2)CC1,-5.53%
5,Cc1oc(-c2ccccc2F)nc1CN1CCC(C(=O)NC2CC2)CC1,0.032%
6,CC1CCCN(C(=O)CN2CCC(c3nc4ccc(Cl)cc4[nH]3)CC2)C1 (stereo not drawn),-35.9%
7,CC1CCN(CCCCOc2ccc([N+](=O)[O-])cc2)CC1,-77.8%
8,S=C(N/N=C/c1ccco1)NC1CC2CCC1C2 (stereo not drawn),8.84%
9,COC(=O)CNS(=O)(=O)c1ccc(C)cc1,11.1%
10,N#Cc1ccc(CN2CCN(C(=O)c3cccc(S(=O)(=O)N4CCCCCC4)c3)CC2)cc1,-51.3%
11,COc1cc(NS(C)(=O)=O)ccc1Nc1c2ccccc2nc2ccccc12.Cl,-59.7%
12,CCOC(=O)C1CCN(C(=O)Nc2ccc3snnc3c2)CC1,3.17%
13,CCN1CCN(c2nc(Nc3cccc(OC)c3)nc(N)c2[N+](=O)[O-])CC1,-60.6%
14,COc1ccc(C[C@H]2CN3C(=NC[C@@H]3Cc3ccc(O)cc3)N2CCNC(=O)c2ccc(C)c(Br)c2)cc1,-18.4%
15,CC(Cc1ccccc1)NCC(=O)Nc1cc(N(C)C)nc2ccccc12.O=C(O)C(=O)O (stereo not drawn),-73.5%
16,O=C(NCc1ccccn1)c1ccc(OC2CCN(Cc3ccc(F)cc3F)CC2)cc1,0.219%
17,CCCCN(C(=O)Nc1ccc(Cl)cc1)C1CCN(C(C)=O)CC1,-19.1%
18,Cc1cccc(C(=O)NCC(=O)N2CC=C(c3ccccc3)CC2)c1,-1.82%
19,CC(=O)NNS(=O)(=O)c1ccc(-c2cc(C(F)(F)F)n(C)n2)s1,2.67%
20,CC1CC(C)CN(CCCNC(=O)C2CCN(c3ncnc4c3sc3cccc(F)c34)CC2)C1 (stereo not drawn),-14.9%
21,O=C(CCS(=O)(=O)c1ccc2c(c1)NC(=O)CS2)NCCc1ccc(Cl)cc1,10%
22,O=C(O)/C=C/c1ccc2c(c1)OCCO2,6.97%
23,Cc1cccn2c(=O)nc(SCC(=O)N3CCC(C)CC3)nc12,2.05%
24,CCOC(=O)C1(CCOc2ccccc2)CCN(C(=O)CCSC)CC1,-11.3%

row,SMILES,"hERG current change (%, negative = inhibition) at 1uM"
1,CCOc1cccc(CN2CCN(CCc3ccccc3)C(CCO)C2)c1O (stereo not drawn),-20.1%
2,O=C(/C=C/c1c(Cl)cccc1Cl)N1CCN(c2ncccn2)CC1,-53%
3,Cl.O=[N+]([O-])c1ccc2ncnc(N3CCN(Cc4ccc5c(c4)OCO5)CC3)c2c1,11.4%
4,Cc1ccc(C)c(N(C(=O)CNC(=O)c2ccco2)C(C(=O)NC2CCCCC2)c2ccncc2)c1 (stereo not drawn),7.2%
5,CCN(CC)CCN1C(=O)Cn2c(C)c(C)c3cccc1c32.Cl,-12.2%
6,Cc1ccc2[nH]c3c(=O)n(CCC4=CCCCC4)cnc3c2c1,11%
7,N=c1c(C(=O)NC2CCCCC2)cc2c(=O)n3ccccc3nc2n1Cc1cccnc1,-50.6%
8,CCOC(=O)C1(CCOc2ccccc2)CCN(Cc2cc(OC)c3c(c2)OCO3)CC1,-7.24%
9,O=C(CCn1c(=O)[nH]c2ccccc2c1=O)N1CCN(c2ccc(Cl)cc2)CC1,-4.13%
10,COc1ccc(CNC(=O)CN2CCC(C(=O)c3ccc(OC)cc3)CC2)cc1,-15.3%
11,O=C(COC(=O)c1ccc2ncsc2c1)Nc1cc([N+](=O)[O-])ccc1Cl,7.27%
12,Cl.c1ccc(CNc2c3c(nc4ccccc24)CCC3)cc1,-75.8%
13,O=C(OCc1ccc(F)cc1)c1cc(S(=O)(=O)N2CCCCC2)ccc1N1CCOCC1,4.59%
14,CCOc1ccc(CN2CCN(Cc3cc4c(cc3Cl)OCO4)CC2CCO)cc1 (stereo not drawn),-62.9%
15,O=c1cc2oc3cc(O)c(O)cc3c(-c3ccccc3[N+](=O)[O-])c-2cc1O,8.61%
16,CCc1ccc(-c2nc(CN3CCC(C(=O)NCc4ccc(F)cc4)CC3)c(C)o2)cc1,-12.4%
17,Cc1cccc(COc2coc(CN3CCN(C(=O)c4ccco4)CC3)cc2=O)c1,-7.28%
18,CCOC(=O)c1cc2[nH]c3ccccc3c2[n+](-c2ccc([N+](=O)[O-])cc2)c1N.O=C([O-])C(F)(F)F,-13.8%
19,c1ccc(Cn2ncc3ccccc32)cc1,10.6%
20,CCOC(=O)c1ccc(NC(=S)N(CCCN2CCN(CC)CC2)Cc2cccs2)cc1,-40.2%
21,c1ccc(OCc2nn3c(-c4ccccn4)nnc3s2)cc1,12.2%
22,Cc1ccc(C(=O)N2CCN(c3ccccc3)CC2)cc1NC(=O)c1ccco1,1.43%
23,CCC(=O)N1CCN(c2ccc(Cl)cc2NC(=O)c2cccc([N+](=O)[O-])c2)CC1,-32%
24,CCOC(=O)Cn1c2c(c(=N)c3ccccc31)CCC2.Cl,12.7%

row,SMILES,"hERG current change (%, negative = inhibition) at 1uM"
1,O=C(c1cccc(C(F)(F)F)c1)C1CCCN(Cc2ccccc2O)C1 (stereo not drawn),13.2%
2,C=C(C)CN1C(=O)c2ccccc2C1=O,4.89%
3,CC(=O)c1ccc(NC(=S)Nc2cccc(Cl)c2C)cc1,12.3%
4,Cc1ccc(S(=O)(=O)c2cc3c(=O)n4ccccc4nc3n(Cc3ccco3)c2=N)cc1C,-6.2%
5,Cc1cccc(NC(=O)Nc2ccc3c(c2)OCO3)n1,15.6%
6,CC1(c2ccc(OC(F)F)cc2)NC(=O)N(CC(=O)Nc2ccccc2)C1=O (stereo not drawn),-26.2%
7,O=C1C=C(NCc2ccncc2)CC(c2ccccc2)C1 (stereo not drawn),-22.8%
8,CN1CCN(Cc2ccccc2Sc2ccccc2)CC1.O=C(O)/C=C\C(=O)O,-68.1%
9,CCN1CCN(C(=O)C2CCN(Cc3nc(-c4cccc(Cl)c4)oc3C)CC2)CC1,-21%
10,Cc1nc(N2CCN(C(=O)COc3ccccc3)CC2)c2c(C)c(C)sc2n1.Cl,-29.3%
11,N=c1c(C(=O)NC2CCCCC2)cc2c(=O)n3ccccc3nc2n1CCc1ccccc1,-88.1%
12,Cc1occc1C(=O)N1CCN(c2ccc([N+](=O)[O-])cc2)CC1,-45.8%
13,CCC(C)N(C(=O)COC(=O)c1ccccc1SCC(=O)N1CCCC1)C1CCS(=O)(=O)C1 (stereo not drawn),11.9%
14,CCc1ccc(CN(C)C(=O)C2CCC(=O)N(Cc3cccc(OC)c3)C2)nc1 (stereo not drawn),4.11%
15,CN(C)S(=O)(=O)N1CCC(Oc2cccc(C(=O)N3CCSCC3)c2)CC1,4.68%
16,C=CCN(CC=C)CCOc1cc(C)ccc1[N+](=O)[O-].O=C(O)C(=O)O,6.69%
17,CCCCCc1n[nH]c2c1CCCC2,9.3%
18,CCOc1ccc(CN(C)CCc2ccccn2)cc1.O=C(O)C(=O)O,-58.8%
19,CC(OC(=O)c1ccc2ncsc2c1)C(=O)Nc1ncc(Cl)cc1Cl (stereo not drawn),8.58%
20,O=C(c1ccc2c(c1)OCO2)C1CCCN(Cc2ccc3cccc(F)c3n2)C1 (stereo not drawn),-81.5%
21,CS(=O)(=O)N(CC(=O)N1CCc2ccccc2C1)c1ccc(Br)cc1,13.4%
22,CC1CCN(C(=O)COC(=O)c2cn(C)c3ccccc23)CC1,7.49%
23,Cc1cccn2c(=O)c3cc(C(=O)NC4CCCC4)c(=N)n(C4CCCCC4)c3nc12,-81.9%
24,Cl.O=C(COc1ccc(Br)cc1CNC1CCCC1)Nc1ccccc1,-28.2%

row,SMILES,"hERG current change (%, negative = inhibition) at 1uM"
1,O=C(CN1CCC(O)(c2ccc(F)cc2)CC1)NCc1ccc(F)cc1,-0.396%
2,N=c1c(S(=O)(=O)c2ccccc2)cc2c(=O)n3ccccc3nc2n1CCCN1CCOCC1,-42.5%
3,COc1ccccc1NS(=O)(=O)c1cc(NC(=O)C(C)(C)C)ccc1N1CCOCC1,-4.51%
4,CCCN1C2=NCCN2c2ccccc21.Cl,0.0662%
5,COc1ccc(C(CNC(=O)COc2ccc([N+](=O)[O-])cc2)N2CCCCC2)cc1 (stereo not drawn),-52.1%
6,CCOC(=O)C1(CC2CCCCO2)CCN(Cc2cc(F)ccc2-n2cccn2)CC1 (stereo not drawn),-14.9%
7,O=C1CC(Nc2ccc(N3CCOCC3)cc2)C(=O)N1c1ccccc1F (stereo not drawn),3.19%
8,CCNC(=S)NC1CC2CCCC(C1)N2Cc1ccc(C)cc1 (stereo not drawn),-12.3%
9,Cc1cc(N2CCN(S(=O)(=O)c3ccc(Br)cc3)CC2)n2ncnc2n1,-84.8%
10,S=C1NNC2(NN1)C1CC3CC(C1)CC2C3,12.4%
11,COc1ccc(NC(=S)N2CCN(C(=O)c3ccco3)CC2)c(OC)c1,8.24%
12,Cc1nnsc1C(=O)N1CCCC(N2CCN(c3ccc(F)cc3)CC2)C1 (stereo not drawn),12.3%
13,COc1cc(C2C(C#N)=C(N)Oc3n[nH]c(C)c32)cc2c1OCO2 (stereo not drawn),-3.12%
14,CC(Oc1ccc(Cl)cc1Cl)C(=O)OCC(=O)c1c(N)n(C)c(=O)n(C)c1=O (stereo not drawn),-57.5%
15,CSCC(C)N1CCC(CO)(CCCc2ccccc2)CC1 (stereo not drawn),-11.2%
16,Cl.OC(COc1ccccc1)CN1CCN(CC(O)COc2ccccc2)CC1 (stereo not drawn),-19.5%
17,CC(=O)Nc1ccc(Oc2sc(C(=O)c3ccccc3)c(N)c2C#N)cc1,9.56%
18,COC(=O)c1[nH]c2cccc(OC)c2c1NC(=O)CCN1CC(C)CC(C)C1 (stereo not drawn),-4.14%
19,O=C(CCC(=O)N1CCOc2ccccc21)NCCCN1CCN(Cc2ccccc2)CC1,-41.9%
20,O=C1/C(=C2\C(=O)N(Cc3ccc(F)cc3)c3ccccc32)SC(=S)N1CCS(=O)(=O)O,10.6%
21,Cc1ccc(CSc2ccc(-c3ccc4c(c3)OCO4)nn2)cc1,12.7%

# From article PMC4336329 (PLoS ONE, 2015)
